APP 5UTR inh = APP translation inhibition. SH-SY5Y APP 5'UTR-luciferase reporter, luminescence. inhibition, % at 2 µM. 190,000 tested, 0.82% active;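 active means inhibition above a set limit, derived from the sample mean plus 3 SD, cut at about 45% in these data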
aSyn UTR inh = MLPCN primary screen, SNCA 5' untranslated region; alpha-synuclein 5'UTR reporter, inhibitor activity; inhibition, % (tested at 7.5 µM); 300,000 tested, 0.82% active; in the data active means inhibition above about 60%;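 further: H4 neuroglioblastoma cells stably carrying SNCA 5'UTR luciferase fusion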
KLF5 inh = kruppel-like factor 5 inhibition; DLD-1 KLF5 promoter-luciferase reporter, luminescence; inhibition, % at 5 µM; 290,000 tested, 0.23% active;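 active means inhibition above a per-plate limit of that plate's mean compound inhibition plus 3 SD, cut at about 60% in these data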;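 further: higher means less KLF5 promoter-driven luciferase light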
Ba/F3 V617F tox = lowers viability of Ba/F3 cells expressing EpoR and JAK2V617F; 220,000 tested, 1.1% active; ATP luminescence; AID 1446; inhibition, % at 5.6 µM;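 active means inhibition above the campaign mean plus 3 SD over all tested compounds, cut at about 24% in these data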;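 further: cytokine-independent growth of Ba/F3 cells driven by EpoR plus mutant JAK2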
BaF3 parental = parental Ba/F3 viability inhibition as JAK2V617F counter-screen; CellTiter-Glo ATP luminescence; 220,000 tested, 1.1% active; AID 1486; inhibition, % at 5.6 µM;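 active means inhibition above a per-campaign cutoff, the mean inhibition of all tested compounds plus 3 SD, cut at about 27% in these data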
IEC-6 tox = IEC-6 cytotoxicity, counter-screen for KLF5 inhibitors; luminescence viability; inhibition, % at 5 µM; 290,000 tested, 0.78% active; AID 1825; in the data active means inhibition above about 22%
Numbers stand for hits; . = inactive; / = not tested or not shown. Hits are enriched below; roughly 2.2% of the tested compounds scored in any of these assays.

SMILES | APP 5UTR inh | aSyn UTR inh | KLF5 inh | Ba/F3 V617F tox | BaF3 parental | IEC-6 tox
O=C(N/N=C/c1ccc(O)cc1)c1cc(-c2ccccc2)nc2ccccc12 | / | . | . | / | / | .
C[n+]1cc(-c2ccccc2)n2c1CCCCC2 | . | . | . | 64.8 | 64.2 | .
CCOC(=O)c1ccc(NC(=O)c2cccc(S(=O)(=O)N3CCN(C(C)=O)CC3)c2)cc1 | / | . | . | / | / | .
CCOc1ccc(C(=O)c2ccncc2)cc1 | . | . | . | . | . | .
COC(=O)c1[nH]c2ccc(F)cc2c1NS(=O)(=O)c1ccc(OC)cc1 | 89 | 100 | . | 81 | 61 | 52
C=CCNC(=O)/C(=C\c1ccco1)NC(=O)c1ccco1 | / | . | . | / | / | .
O=C(O)c1ccc(N/N=C/c2ccc3c(c2)OCO3)cc1 | . | 94 | . | . | . | .
CC(C)c1ccc(-c2nc3ccccc3s2)cc1 | / | 98 | . | . | . | .
Cc1ccc(C(C)C)c(OCc2ccc(C(=O)N/N=C/c3ccc(O)c(O)c3)cc2)c1 | 50 | . | . | 39 | 78 | .
Cc1ccccc1NC(=O)Cc1nc(COC(=O)c2ccc(Cl)nc2)cs1 | / | . | / | / | / | /
O=C1NC2=C(C(=O)CCC2)C(c2ccc(OC(F)F)cc2)N1 (stereo unspecified) | / | . | . | / | / | .
O=C(NC(=S)NNC(=O)[C@H]1C[C@@H]1c1ccccc1)c1cccc(F)c1 | / | 67 | . | . | . | .
N=c1c2c(n(Cc3ccc(Cl)c(Cl)c3)c3c1CCC3)CCCC2 | . | . | . | 88.1 | 75.7 | .
COc1ccc(C2c3ccc4ccccc4c3Oc3ncn(CCN4CCOCC4)c(=N)c32)cc1 (stereo unspecified) | . | . | . | . | . | .
Cc1ccc(C)c(C(=O)COC(=O)CCN2C(=O)C3C4CCC(C4)C3C2=O)c1 (stereo unspecified) | / | . | . | / | / | .
O=C(O)c1ccccc1Nc1ccc([N+](=O)[O-])cc1 | . | . | . | 45 | 44 | .
O=C(O)c1ccc2cc(-c3ccccc3)[nH]c2c1 | / | 66 | / | / | / | /
COc1ccc(CNCC(O)COc2cccc3c2OC(C)(C)C3)cc1 (stereo unspecified) | . | . | . | . | 29 | .
COCCOC(=O)c1[nH]c2c(c1C)C(=O)CC(c1ccco1)C2 (stereo unspecified) | 96 | . | . | 76 | 77 | .
COc1cc(C2C(C#N)=C(N)Oc3cc4c(cc32)OCO4)cc(OC)c1OC (stereo unspecified) | 93 | 111 | 86 | 93 | 89 | 85
Cc1ccc(-c2noc(CCC(=O)NCC3CCCO3)n2)cc1 (stereo unspecified) | . | . | . | . | . | .
Fc1ccc(/C=C2\CCCC3=C2Nc2ncnn2C3c2ccc(F)cc2)cc1 (stereo unspecified) | 56 | . | . | . | . | .
Cc1ccc(C(=O)CSc2nc3ccccc3c(=O)[nH]2)cc1C | . | . | . | . | . | .
O=c1[nH]cnc2c1ncn2[C@@H]1O[C@H](CO)[C@@H](O)[C@H]1O | . | . | . | . | . | .
CC(=NCCc1c(C)[nH]c2ccc(C)cc12)C1=C(O)CC(c2ccccc2)CC1=O (stereo unspecified) | 88 | . | . | . | . | .
SMILES | APP 5UTR inh | aSyn UTR inh | KLF5 inh | Ba/F3 V617F tox | BaF3 parental | IEC-6 tox
CCCCC(=NCCc1c(C)[nH]c2ccc(OC)cc12)C1=C(O)CC(c2ccccc2)CC1=O (stereo unspecified) | 77.6 | 119.1 | . | . | . | .
Cc1cc(-c2nnnn2-c2ccc(F)cc2)no1 | / | / | . | . | . | .
O=C(Nc1ccc2ccccc2c1)c1cnccn1 | . | . | . | . | . | .
COc1ccccc1N1C(N)=NC(N)=NC1(C)C | . | . | . | . | . | .
Cc1ccc(/C=C2/Sc3ccc(C(=O)NCCN4CCOCC4)cc3NC2=O)cc1 | / | . | . | / | / | .
COc1cc(SC)ccc1C(=O)Nc1ncc(C)s1 | . | 98.1 | . | . | . | .
COc1cccc(C(=O)N/N=C(/c2ccccc2)c2ccccn2)c1 | . | 73.0 | . | 101.0 | 96.7 | .
FC(F)(F)c1cc(Oc2ccccc2Cl)nc(-c2ccccn2)n1 | . | 64 | . | . | . | .
CCC(=O)Nc1nc2ccccc2n1Cc1ccccc1 | . | . | . | . | . | .
O=C(C/C=N/OCc1ccc(Cl)cc1)c1cnc(-c2ccccc2)s1 | . | . | . | . | . | .
CC[n+]1cccc(-c2nc3ccccc3s2)c1 | . | . | . | 34 | 44 | .
CCn1c2ccccc2c2cc(NC(=O)CSc3nnc(-c4ccccc4)o3)ccc21 | 58 | . | . | . | . | .
CCCCCCCC[n+]1cccc(C(=O)N(CC)CC)c1 | . | . | . | . | . | .
COc1cccc(COc2cc3ccccc3nc2C)c1 | . | . | . | 42 | 43 | .
CCc1nnc(NC(=O)c2cccc(C(=O)Nc3nnc(CC)s3)n2)s1 | 85.0 | 66.0 | . | . | . | 93.2
O=c1[nH]c(-c2cccnc2)nc2sc(-c3ccccc3)cc12 | 75 | . | . | . | . | .
COC(=O)C1=C(C)NC(C)=C(C(=O)OC)C1c1cc2cc(C)ccc2[nH]c1=O | . | . | . | . | . | .
CCn1cc(C(=O)N2CCN(c3ccc(F)cc3)CC2)c2cc(OC)c(OC)cc2c1=O | 48 | . | . | . | . | .
CCOc1ccc(CC(=O)Nc2ccc(NC(=O)c3ccco3)cc2)cc1OCC | . | 66 | . | . | . | .
Cc1cc(Nc2ccccc2)nc(NCc2ccccc2)n1 | . | . | . | . | . | .
C=CCN(c1ccccc1)S(=O)(=O)c1cccc(C(=O)Nc2ncccc2O)c1 | / | . | / | / | / | /
Cc1ccc(Nc2cc(C)nn2-c2nc(C)cc(C)n2)cc1 | . | . | . | . | . | 30
O=C(NCCCCNC(=O)c1c(F)c(F)c(F)c(F)c1F)c1c(F)c(F)c(F)c(F)c1F | . | . | . | . | . | .
CCCCn1c(/C=N/Nc2nc3ccccc3[nH]2)nc2ccccc21 | 87.5 | . | . | . | . | .
COc1ccc(C(=O)NCCS(=O)(=O)NCc2ccccc2OC)cc1 | / | . | / | / | / | /
SMILES | APP 5UTR inh | aSyn UTR inh | KLF5 inh | Ba/F3 V617F tox | BaF3 parental | IEC-6 tox
COc1ccccc1NC(=O)C1CCCN(c2cnccn2)C1 (stereo unspecified) | / | . | . | / | / | .
O=C(NCCCN1CCN(c2cccc(Cl)c2)CC1)c1ccc(N2CCCC2=O)cc1 | 67 | . | . | . | . | .
COC(=O)c1nnn(-c2ccsc2C(=O)OC)c1C(=O)OC | . | . | . | . | . | .
C(=C\n1nnc2ccccc21)/c1ccccn1 | / | . | / | / | / | /
Nn1c(=O)[nH]c2ccccc2c1=O | . | . | . | . | 38 | .
Cc1ccc2cc3c(N)c(C(=O)N4CC(=O)Nc5ccccc54)sc3nc2c1 | . | 82 | . | . | . | .

High-throughput results from PubChem BioAssay.
